Measurements as given in the supplement of paper PMC6555819.

What was measured:
Assay in all cases: PBM binding z-score (relative to random genomic background probes); higher = stronger binding; sequences stand for … in GC…GCGATTGACAGCGTAGAATGAAGG
[1] = tested on: FXR:RXRa (NR concentration 270 nM, RXRa partner concentration 90 nM)
Outline: (§1)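 On custom Agilent 4×180K arrays, double-stranded probes with 34-nt variable regions carried direct-repeat seeds, single-nucleotide variants, half-site ablations or random human genomic background. Ligand-free nuclear receptor dimers were applied for 1 h, and binding was read with antibodies against each partner (one per run). Binding z-scores come from regression-normalized fluorescence, with the random background probes as reference.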

[2] = tested on: LXRa:RXRa (NR concentration 270 nM, RXRa partner concentration 90 nM)
Outline: as §1

[3] = tested on: LXRa homodimer (NR concentration 270 nM)
Outline: as §1

[4] = tested on: LXRb:RXRa (NR concentration 270 nM, RXRa partner concentration 90 nM)
Outline: as §1

[5] = tested on: LXRb homodimer (NR concentration 270 nM)
Outline: as §1

[6] = tested on: PPARa:RXRa (NR concentration 270 nM, RXRa partner concentration 90 nM)
Outline: as §1

[7] = tested on: PPARg:RXRa (NR concentration 180 nM, RXRa partner concentration 90 nM)
Outline: as §1

[8] = tested on: PPARg:RXRa 270nM:90nM, anti-RXR (NR concentration 270 nM, RXRa partner concentration 90 nM)
Outline: as §1

[9] = tested on: PPARg:RXRa 30nM:10nM, anti-RXR (NR concentration 30 nM, RXRa partner concentration 10 nM)
Outline: as §1

[10] = tested on: PPARg:RXRa 90nM:30nM, anti-RXR (NR concentration 90 nM, RXRa partner concentration 30 nM)
Outline: as §1

[11] = tested on: PPARg:RXRa DBDmut IVT, anti-RXR (DBD mutation: RXRa K156A/R161A, NR concentration 270 nM, RXRa partner concentration 90 nM)
Outline: as §1

[12] = tested on: PPARg:RXRa IVT, anti-PPARg (NR concentration 270 nM, RXRa partner concentration 90 nM)
Outline: as §1

[13] = tested on: PPARg DBDmut:RXRa IVT, anti-PPARg (DBD mutation: PPARg1 K132A/R137A, NR concentration 270 nM, RXRa partner concentration 90 nM)
Outline: as §1

[14] = tested on: PPARg DBDmut IVT, anti-PPARg (DBD mutation: PPARg1 K132A/R137A, NR concentration 270 nM)
Outline: as §1

[15] = tested on: PPARg homodimer (NR concentration 180 nM)
Outline: as §1

[16] = tested on: PXR:RXRa (NR concentration 270 nM, RXRa partner concentration 90 nM)
Outline: as §1

[17] = tested on: PXR homodimer (NR concentration 270 nM)
Outline: as §1

[18] = tested on: RARa:RXR (NR concentration 270 nM, RXRa partner concentration 90 nM)
Outline: as §1

[19] = tested on: RARa homodimer (NR concentration 270 nM)
Outline: as §1

[20] = tested on: RARb:RXRa (NR concentration 270 nM, RXRa partner concentration 90 nM)
Outline: as §1

Row | Sequence | PBM binding z-score [1] | PBM binding z-score [2] | PBM binding z-score [3] | PBM binding z-score [4] | PBM binding z-score [5] | PBM binding z-score [6] | PBM binding z-score [7] | PBM binding z-score [8] | PBM binding z-score [9] | PBM binding z-score [10] | PBM binding z-score [11] | PBM binding z-score [12] | PBM binding z-score [13] | PBM binding z-score [14] | PBM binding z-score [15] | PBM binding z-score [16] | PBM binding z-score [17] | PBM binding z-score [18] | PBM binding z-score [19] | PBM binding z-score [20]
1 | TCTCGGAGAACACGAAAGGTCAGAGCTCGACATC | 2.02 | 3.08 | 1.46 | 3 | -0.199 | 3.32 | 0.977 | 2.21 | 2.43 | 2.25 | 1.25 | 1.13 | -0.0833 | -0.197 | 1.7 | 3.39 | 0.0795 | 3.89 | 0.536 | 3.55
2 | TAGCCTAGGTCATTCAGAGGCCAGTATAGAAAGC | 4.56 | 3.63 | 0.829 | 2.82 | 0.598 | 3.63 | 2.34 | 2.29 | 0.542 | 1.47 | 1.43 | 2.85 | 0.547 | 0.364 | 2 | 2.58 | -0.166 | 3.25 | -0.206 | 4.09
3 | TCTGCTAGGTCAGTTGGCCAGCTAACGAGCTGCC | 0.857 | 0.327 | -0.78 | -0.127 | -0.163 | 1.2 | -0.0379 | 1.3 | 0.758 | 1.1 | 2.81 | 2.82 | 0.783 | 0.614 | -0.509 | -0.116 | -0.845 | 0.0154 | -1.78 | 3.44
4 | ATCTCTCGGTAAAGATAGTTCAGTGAATGCAAAT | 0.327 | 1.31 | 0.62 | 0.406 | 0.893 | 0.353 | 0.0238 | 0.0221 | 0.409 | 0.333 | -0.304 | 0.216 | 0.814 | 0.624 | 1.08 | 0.754 | 0.572 | 0.965 | 1.32 | 0.868
5 | TCTATTAGTTGATGAGGGCAACCGAAACAGCGGA | 0.667 | 0.683 | 0.18 | 0.607 | 0.412 | 1.07 | 0.347 | 2 | 3.62 | 2.83 | 2.06 | 0.967 | 0.312 | 0.843 | 1 | 0.877 | 0.351 | 0.981 | 0.755 | 1.41
6 | TCTCGGAGGCCACGAAGGTCAGAGCTTTCCAGAG | 0.966 | 1.34 | -0.257 | 1.25 | -1.36 | 2.21 | 0.256 | 1.82 | 1.63 | 1.54 | 1.55 | 1.81 | -1.16 | -1.03 | 0.239 | 2.19 | 0.613 | 2.29 | -1.17 | 3.38
7 | GCTGGTAGGTCAACTGATGGTCAGCTAAAGCTCG | 4.7 | 3.62 | 0.696 | 2.66 | 0.322 | 4.64 | 4.59 | 4.72 | 1.84 | 3.71 | 5.49 | 5.82 | 0.658 | 0.562 | 3.06 | 2.3 | -0.226 | 3.53 | 1.16 | 4.29
8 | TCATGTAGATCAAAGGTTAAGAAAGCCGAAGCCT | 1.74 | 2.28 | 0.326 | 2.06 | -0.197 | 4.5 | 8.22 | 8.1 | 7.58 | 8.85 | 2.23 | 3.59 | 0.546 | 0.593 | 1.17 | 2.12 | 0.246 | 3.29 | 0.881 | 1.91
9 | CCGACTGGGGCATAAGATTACCATAAGCCAGCCC | -0.495 | -0.33 | -0.319 | -0.411 | -1.33 | 0.114 | 1.12 | 0.921 | -0.305 | 0.461 | 3.26 | 1.75 | -0.988 | -1.17 | 0.089 | -0.666 | -0.41 | -0.621 | -0.486 | 0.112
10 | CTCGAAATGTCGTGCTCAGGTGAGTATACCAAAC | 0.0674 | -0.048 | -0.175 | -0.182 | 0.0146 | -0.0536 | -0.165 | -0.324 | 0.0529 | -0.0106 | -0.127 | 0.323 | 0.0105 | 0.169 | -0.101 | -0.206 | -0.0833 | 0.0583 | 0.245 | 0.417
11 | CCTACTGGGCCATTCAAAGGTCATTGATCATATG | 3.24 | 4.61 | 6.31 | 4.29 | 0.576 | 4.43 | 3.07 | 4.03 | 1.44 | 3.35 | 4.67 | 4.81 | -0.127 | -0.542 | 2.61 | 5 | 2.28 | 5.19 | 0.686 | 3.72
12 | GCTGCTAGGTCGGGTTGGTCAGCTAACGGGTACG | -0.105 | -0.0902 | -0.312 | -0.21 | -0.573 | -0.124 | -0.576 | -0.344 | -0.825 | -0.553 | 0.38 | 0.339 | -1.51 | -0.0499 | -0.349 | -0.0179 | -0.16 | -0.157 | -1.16 | 1.16
13 | ATATGTAGGTTACATCCGGGTCATTCACGCTATG | 2.44 | 4.66 | 1.9 | 3.31 | 1.26 | 4.8 | 6.27 | 5.48 | 2.76 | 4.79 | 7.63 | 7.57 | 6.55 | 5.07 | 5.81 | 4.01 | 1.48 | 4.11 | 1.52 | 2.41
14 | AGAACGCGGGCAATGAGTTGATAGCACGGGTGGC | -0.43 | -0.534 | -0.756 | -1.26 | -1.21 | -0.548 | 0.71 | -0.504 | -0.182 | -0.404 | 0.179 | -0.0527 | 0.2 | -0.67 | -0.548 | -0.0595 | 0.229 | -0.166 | -0.629 | 0.349
